Measurements taken from PubChem BioAssay (Tox21).
Values joined by “and” are separate entries in the source; they are usually repeats but may differ in a detail not shown here. Identical values can stand only once. Inconclusive results are not listed. Entries that show only a call come without a potency. Active and inactive are the calls of the source. Unless noted, calls follow the shape of the dose curve; as a rule, active = well fitted curve in the direction sought with a large enough effect in the repeat runs; inconclusive = weak or mixed curves; inactive = no such curve, though single readings can be large; an effect the other way counts as inactive or inconclusive.

Assays:
[1] = qHTS assay to test for compound auto fluorescence at 535 nm (green) in HEK293 cells (AID 720680)
[2] = qHTS assay to test for compound auto fluorescence at 460 nm (blue) in HEK293 cell free culture (AID 720681); also: potency is read from the fitted curve at half-maximal effect
Method in brief: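 Blue fluorescence (Ex 405/Em 460 nm, triamterene-equivalent) was read immediately after pin transfer of compound or DMSO into medium (DMEM, 10% FBS) without cells.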

[3] = qHTS assay to test for compound auto fluorescence at 535 nm (green) in HEK293 cell free culture (AID 720682)
Method in brief: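 Using fluorescein as calibrant, autofluorescence was quantified at 485/535 nm in cell-free DMEM containing 10% FBS after pintool addition of compound or vehicle.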

[4] = qHTS assay to test for compound auto fluorescence at 590 nm (red) in HEK293 cell free culture (AID 720683)
Method in brief: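 Red-channel autofluorescence of compounds in culture medium (DMEM, 10% FBS), no cells, measured at 540/590 nm. Rose Bengal sodium is the reference fluorophore for equivalence.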

[5] = qHTS assay to test for compound auto fluorescence at 590 nm (red) in HepG2 cell free culture (AID 720684)
Method in brief: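 Plate contents were MEM with 10% FBS plus test compound or DMSO, no cells. Fluorescence was recorded with 540 nm excitation and 590 nm emission.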

[6] = qHTS assay to test for compound auto fluorescence at 460 nm (blue) in HepG2 cell free culture (AID 720685); also: potency is read from the fitted curve at half-maximal effect
Method in brief: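 Compound (23 nL) or DMSO pinned into cell-free MEM with 10% FBS; blue fluorescence read at 405/460 nm excitation/emission, expressed as auto-fluorescence equivalency to triamterene.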

[7] = qHTS assay to test for compound auto fluorescence at 535 nm (green) in HepG2 cell free culture (AID 720686)
[8] = qHTS assay to test for compound auto fluorescence at 460 nm (blue) in HepG2 cells (AID 720687); also: potency is read from the fitted curve at half-maximal effect
Method in brief: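 Blue-channel autofluorescence (Ex/Em 405/460 nm, triamterene-equivalent) was measured after 1 hr compound exposure at 37 C, 5% CO2. Cells were HepG2, plated overnight at 37 C in MEM plus 10% FBS.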

[9] = target: Glucocorticoid receptor (Homo sapiens) (UniProt P04150); assay: qHTS assay to identify small molecule agonists of the glucocorticoid receptor (GR) signaling pathway (AID 720691; active = well fitted activation curve with a large enough effect in the signal ratio in the repeat runs, not every such curve was filed as active; the % refers to the signal ratio; also: potency is read from the fitted curve at half-maximal effect); conditions: GR-bla HeLa, beta-lactamase reporter ratio, 18 h; activation: at 62.4 µM (top of the series)
Method in brief: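 qHTS in GR-bla HeLa cells: 4 h settling at 37 C/5% CO2, 18 h compound incubation at 37 C, 2 h LiveBLAzer B/G FRET substrate at room temperature, fluorescence intensity measured.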

[10] = qHTS assay for identifying genotoxic compounds that show differential cytotoxicity against isogenic chicken DT40 cell lines with known DNA damage response pathways - wild type cell line (AID 743012); also: nearly all actives have a fitted effect of over 60% in size; also: potency is read from the fitted curve at half-maximal effect
Method in brief: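 First, wild type DT40 cells were plated at 300 per well and equilibrated about 0.5 h at 37 C/5% CO2. Next, compounds in DMSO were added and exposure lasted 40 h. Finally, CellTiter-Glo was added for 30 min at room temperature and luminescence recorded.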

[11] = qHTS assay for identifying genotoxic compounds that show differential cytotoxicity against isogenic chicken DT40 cell lines with known DNA damage response pathways - Rev3 mutant cell line (AID 743014); also: nearly all actives have a fitted effect of over 55% in size; also: potency is read from the fitted curve at half-maximal effect
[12] = qHTS assay for identifying genotoxic compounds that show differential cytotoxicity against isogenic chicken DT40 cell lines with known DNA damage response pathways - Rad54/Ku70 mutant cell line (AID 743015); also: nearly all actives have a fitted effect of over 60% in size; also: potency is read from the fitted curve at half-maximal effect
[13] = qHTS assay to identify small molecule antagonists of the androgen receptor (AR) signaling pathway - cell viability counter screen (AID 743033; also: nearly all actives have a fitted effect of over 45% in size; also: potency is read from the fitted curve at half-maximal effect)
[14] = target: Androgen receptor (Homo sapiens) (UniProt P10275); assay: qHTS assay to identify small molecule antagonists of the androgen receptor (AR) signaling pathway (AID 743035; active = well fitted inhibition curve with a large enough effect in the signal ratio in the repeat runs, not every such curve was filed as active; the % refers to the signal ratio; also: potency is read from the fitted curve at half-maximal effect)
Method in brief: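 Beta-lactamase FRET read (2 h RT incubation with LiveBLAzer B/G) following 16 h of compound plus R1881 treatment of AR-UAS-bla HEK293 cells, which had been pre-incubated 4 h at 37C.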

[15] = target: Androgen receptor (Homo sapiens) (UniProt P10275); assay: qHTS assay to identify small molecule agonists of the androgen receptor (AR) signaling pathway (AID 743036; active = well fitted activation curve with a large enough effect in the signal ratio in the repeat runs, with a control signal flat, not every such curve was filed as active; the % refers to the signal ratio)
Method in brief: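 In this Tox21 qHTS, 2,000 HEK293 AR-bla cells per well were incubated with compounds for 16 h at 37C and 5% CO2. Fluorescence intensity was recorded 2 h after adding LiveBLAzer B/G FRET substrate at room temperature.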

[16] = target: Androgen receptor (Homo sapiens) (UniProt P10275); assay: qHTS assay to identify small molecule agonists of the androgen receptor (AR) signaling pathway using the MDA cell line (AID 743040; also: nearly all actives have a fitted effect of over 20% in size)
Method in brief: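 After a 5 h incubation at 37C and 0% CO2, MDA-kb2 reporter cells were dosed with compounds in DMSO and kept 16 h under the same conditions. Luciferase activity was then read as luminescence with ONE-Glo.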

[17] = qHTS assay to identify small molecule antagonists of the androgen receptor (AR) signaling pathway using the MDA cell line - cell viability counter screen (AID 743041; also: nearly all actives have a fitted effect of over 45% in size; also: potency is read from the fitted curve at half-maximal effect)
Method in brief: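 R1881-driven MDA-kb2 AR-luc cells, 3,000/well, were dosed with library compounds for 16 h; cell health came from CellTiter-Fluor fluorescence in the reporter wells.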

[18] = qHTS assay to identify small molecule antagonists of the glucocorticoid receptor (GR) signaling pathway - cell viability counter screen (AID 720693); also: nearly all actives have a fitted effect of over 55% in size; also: potency is read from the fitted curve at half-maximal effect
[19] = target: Androgen receptor (Homo sapiens) (UniProt P10275); assay: qHTS assay to identify small molecule antagonists of the androgen receptor (AR) signaling pathway using the MDA cell line (AID 743042; also: nearly all actives have a fitted effect of over 55% in size)
Method in brief: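 Antagonist mode: compounds plus R1881 agonist added to MDA-kb2 AR-luc cells, incubated 16 h at 37C. Luciferase reporter luminescence quantified, with multiplexed CellTiter-Fluor readout for cell viability.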

[20] = target: Glucocorticoid receptor (Homo sapiens) (UniProt P04150); assay: qHTS assay to identify small molecule antagonists of the glucocorticoid receptor (GR) signaling pathway (AID 720692; active = well fitted inhibition curve with a large enough effect in the signal ratio in the repeat runs, not every such curve was filed as active; the % refers to the signal ratio; also: potency is read from the fitted curve at half-maximal effect)
Method in brief: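 Inhibition of glucocorticoid signalling is measured in HeLa cells with a GRE-controlled beta-lactamase reporter; cells are co-treated with compound and 5 nM dexamethasone (final) for 18 h before FRET substrate readout.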
Tags tell the direction and shape of the fitted curve or compound fluorescence and quenching.

Androgen receptor (Homo sapiens), sequence (P10275 whole entry, looked up): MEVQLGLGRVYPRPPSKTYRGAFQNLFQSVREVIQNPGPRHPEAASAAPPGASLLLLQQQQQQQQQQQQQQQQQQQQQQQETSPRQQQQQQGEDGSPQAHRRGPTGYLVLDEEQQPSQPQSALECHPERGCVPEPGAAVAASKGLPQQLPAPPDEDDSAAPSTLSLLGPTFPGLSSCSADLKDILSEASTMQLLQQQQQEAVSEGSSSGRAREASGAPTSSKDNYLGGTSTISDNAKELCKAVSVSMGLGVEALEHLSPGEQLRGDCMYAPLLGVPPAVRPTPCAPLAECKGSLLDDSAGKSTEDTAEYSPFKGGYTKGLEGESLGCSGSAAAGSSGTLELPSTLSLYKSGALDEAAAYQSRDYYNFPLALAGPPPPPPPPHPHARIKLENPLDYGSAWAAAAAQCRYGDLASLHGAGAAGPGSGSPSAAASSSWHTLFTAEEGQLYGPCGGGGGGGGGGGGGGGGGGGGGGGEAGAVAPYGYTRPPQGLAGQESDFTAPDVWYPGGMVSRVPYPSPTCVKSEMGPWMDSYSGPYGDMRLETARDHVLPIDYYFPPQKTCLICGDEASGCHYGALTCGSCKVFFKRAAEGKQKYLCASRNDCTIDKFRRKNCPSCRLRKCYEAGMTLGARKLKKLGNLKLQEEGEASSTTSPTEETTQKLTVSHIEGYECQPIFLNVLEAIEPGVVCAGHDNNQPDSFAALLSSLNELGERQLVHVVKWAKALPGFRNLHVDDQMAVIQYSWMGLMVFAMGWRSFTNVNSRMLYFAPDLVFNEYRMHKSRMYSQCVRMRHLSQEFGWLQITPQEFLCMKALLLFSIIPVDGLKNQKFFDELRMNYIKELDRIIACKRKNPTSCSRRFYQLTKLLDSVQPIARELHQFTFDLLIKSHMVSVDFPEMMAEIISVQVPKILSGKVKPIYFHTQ
Glucocorticoid receptor (Homo sapiens), sequence (P04150 whole entry, looked up): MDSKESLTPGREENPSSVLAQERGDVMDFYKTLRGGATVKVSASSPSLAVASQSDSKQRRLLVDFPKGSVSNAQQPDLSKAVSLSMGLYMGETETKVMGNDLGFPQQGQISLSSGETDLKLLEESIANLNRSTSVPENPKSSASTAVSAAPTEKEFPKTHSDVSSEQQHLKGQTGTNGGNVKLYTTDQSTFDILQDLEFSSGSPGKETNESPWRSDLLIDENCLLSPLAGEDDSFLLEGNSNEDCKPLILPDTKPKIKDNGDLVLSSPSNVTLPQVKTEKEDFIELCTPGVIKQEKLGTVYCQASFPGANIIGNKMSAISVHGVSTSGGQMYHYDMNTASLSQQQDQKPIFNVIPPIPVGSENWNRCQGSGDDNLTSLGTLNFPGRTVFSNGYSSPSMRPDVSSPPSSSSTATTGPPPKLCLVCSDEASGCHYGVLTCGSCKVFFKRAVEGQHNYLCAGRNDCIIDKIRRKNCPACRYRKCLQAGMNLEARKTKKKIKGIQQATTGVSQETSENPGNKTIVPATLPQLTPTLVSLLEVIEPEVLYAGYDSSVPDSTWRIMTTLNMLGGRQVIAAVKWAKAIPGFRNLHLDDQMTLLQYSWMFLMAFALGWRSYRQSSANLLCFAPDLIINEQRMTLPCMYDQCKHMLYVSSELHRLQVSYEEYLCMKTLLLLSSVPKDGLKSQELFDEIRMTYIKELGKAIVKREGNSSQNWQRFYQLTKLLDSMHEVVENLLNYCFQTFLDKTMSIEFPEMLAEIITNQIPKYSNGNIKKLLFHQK

SMILES | outcome [1] | Potency [2] | outcome [3] | Potency [4] | Potency [5] | Potency [6] | Potency [7] | Potency [8] | Potency [9] | Potency [10] | Potency [11] | Potency [12] | Potency [13] | Potency [14] | Potency [15] | Potency [16] | Potency [17] | Potency [18] | Potency [19] | Potency [20]
CC[C@H](c1ccc(O)cc1)[C@@H](CC)c1ccc(O)cc1 | inactive | inactive | inactive | inactive | inactive | inactive | inactive | inactive | inactive | 12.2 µM (active) | 10.1 µM (active) and 13.7 µM (active) | 19.3 µM (active) | inactive | 8.11 µM (active) and 21.9 µM (active) | inactive | inactive | inactive |  |  | 
O=C(OCC1CO1)C1CCCCC1C(=O)OCC1CO1 (stereo unspecified) | inactive | inactive | inactive | inactive | inactive | inactive | inactive | inactive | inactive | 8.64 µM (active) |  | 9.7 µM (active) | inactive |  |  | inactive | inactive | inactive | inactive | 
O=C(Oc1cccc2cccnc12)c1ccccc1 | inactive | inactive | inactive | inactive | inactive | inactive | inactive | inactive |  | 2.66 µM (active) | 2.98 µM (active) | 6.68 µM (active) | 7.56 µM (active) |  |  |  | 6.99 µM (active) | inactive |  | inactive
Cc1cccc2c1cc1ccc3cccc4ccc2c1c34 | inactive | inactive | inactive | inactive | inactive | inactive | inactive | inactive | 5.01 µM [fluorescent] (active) | inactive | inactive | inactive | inactive |  |  |  | inactive | inactive |  | 
COC(=O)C1=C(C)NC(C)=C(C(=O)OCC(C)C)C1c1ccccc1[N+](=O)[O-] (stereo unspecified) | inactive | inactive | inactive | inactive | inactive | inactive | inactive | inactive |  | 5.31 µM (active) and 3.86 µM (active) | 10.6 µM (active) and 4.33 µM (active) | 8.41 µM (active) and 5.45 µM (active) | 43.6 µM (active) |  |  |  |  | inactive |  | 24.5 µM (active)
Nc1ccccc1O | inactive | inactive | inactive | inactive | inactive | inactive | inactive | inactive | inactive | 7.59 µM (active) | 6.77 µM (active) | 5.38 µM (active) | inactive |  |  |  | 53.8 µM (active) | inactive |  | 
CCCCN(CCCC)C(=O)N(CCCC)CCCC | inactive | inactive | inactive | inactive | inactive | inactive | inactive | inactive | inactive |  | inactive | inactive | inactive |  |  |  | inactive | inactive |  | 
CCN(C(=O)c1cc(C)cc(OC[C@H](C)Nc2ccncc2)c1)C(C)C | inactive | inactive | inactive | inactive | inactive | inactive | inactive | inactive |  | 19.1 µM (active) | 19.1 µM (active) | 17 µM (active) | inactive |  |  |  | inactive | inactive |  | inactive
Clc1ccc2n[nH]nc2c1 | inactive | inactive | inactive | inactive | inactive | inactive | inactive | inactive | inactive | inactive |  |  | inactive |  |  |  | inactive | inactive |  | 
Oc1ccc(C2(c3ccc(O)cc3)CC3CC2C2CCCC32)cc1 (stereo unspecified) | inactive | inactive | inactive | inactive | inactive | inactive | inactive | inactive |  | inactive | inactive | inactive | 47 µM (active) |  |  | inactive |  | inactive |  | 18.7 µM (active)
CCC1=C[C@@H]2CN(C1)Cc1c([nH]c3ccccc13)[C@@](C(=O)OC)(c1cc3c(cc1OC)N(C)[C@H]1[C@@](O)(C(=O)OC)[C@H](OC(C)=O)[C@]4(CC)C=CCN5CC[C@]31[C@@H]54)C2 | inactive | inactive | inactive | inactive | inactive | inactive | inactive | inactive | inactive | 0.075 µM (active) |  | 0.119 µM (active) | inactive |  |  |  | inactive | inactive |  | 
Nc1c2ccccc2nc2ccccc12 | inactive | 11.2 µM (active) and 15.8 µM (active) | inactive | inactive | inactive | 14.1 µM [fluorescent] (active) and 15.8 µM [fluorescent] (active) | inactive | 11.2 µM [fluorescent] (active) and 15.8 µM [fluorescent] (active) |  | 2.11 µM (active) and 4.27 µM (active) | 2.66 µM (active) and 2.14 µM (active) | 944 nM (active) and 677 nM (active) |  |  |  |  |  | 16.9 µM (active) and 15.3 µM (active) |  | 
N#CSc1ccc(N)c([N+](=O)[O-])c1 | inactive | inactive | inactive | inactive | inactive | inactive | inactive | inactive | inactive | 12.3 µM (active) |  | 9.75 µM (active) | 24.7 µM (active) | 43.9 µM (active) |  | inactive | 61.5 µM (active) | 55.3 µM (active) |  | 
